The source made the active and inactive calls.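 How the source made its calls: active means ATP signal drop in HepG2 cells with fitted half-maximal concentration at most twice the top tested dose; inconclusive means flat curve losing 30 to 70% signal, or poor fit; inactive means the rest.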
assay: viability loss in HepG2 liver cells – cell-based, luminescence, dry powder, set 9, cytotoxicity control, dose response (AID 743358); conditions: ATP luminescence, 72 h; series mostly up to 26 µM

SMILES | outcome
CN1c2ccc(-c3cccc(F)c3)cc2[C@H]2[C@H](CCN2C(=O)Cc2cccnc2)[C@H]1CO | inactive
CC(=O)c1ccc(N2CCN(C(=O)c3ccccc3F)CC2)cc1 | inactive
CN1c2ccc(-c3ccc(F)cc3)cc2[C@H]2[C@H](CCN2C(=O)Cc2ccccn2)[C@H]1CO | inactive
COc1ccccc1NC(=O)N1CC[C@@H]2[C@@H](CO)N(C)c3ccc(-c4cccc(F)c4)cc3[C@@H]21 | inactive
CCCNC(=O)N1CC[C@@H]2[C@@H](CO)N(C)c3ccc(-c4ccc(F)cc4)cc3[C@@H]21 | inactive
COC(=O)c1ccc(N2CCN(C(=O)c3ccc4c(c3)OCO4)CC2)cc1 | inactive
CN1c2ccc(-c3cccc(F)c3)cc2[C@@H]2[C@@H](CCN2C(=O)c2ccc3c(c2)OCO3)[C@@H]1CO | inactive
CC(=O)c1ccc(N2CCN(C(=O)c3ccccc3Cl)CC2)cc1 | inactive
CN(C)C(=O)c1ccc(N2CCN(C(=O)c3ccc4c(c3)OCO4)CC2)cc1 | inactive
COc1ccc(NC(=O)N2CC[C@@H]3[C@@H](CO)N(C)c4ccc(-c5cccc(F)c5)cc4[C@@H]32)cc1 | inactive
CC(=O)c1ccc(N2CC3(CN(C(=O)c4ccc5c(c4)OCO5)C3)C2)cc1 | inactive
COc1ccc(NC(=O)N2CC[C@@H]3[C@@H](CO)N(C)c4ccc(-c5ccc(F)cc5)cc4[C@@H]32)cc1 | inactive
CN1c2ccc(-c3cccc(F)c3)cc2[C@H]2[C@H](CCN2C(=O)Cc2ccccc2)[C@H]1CO | inactive
CNC(=O)c1ccc(N2CCN(C(=O)c3ccc4c(c3)OCO4)CC2)cc1 | inactive
CN1c2ccc(-c3ccc(F)cc3)cc2[C@H]2[C@H](CCN2C(=O)Cc2cccnc2)[C@H]1CO | inactive
CN1c2ccc(-c3cccc(F)c3)cc2[C@H]2[C@H](CCN2C(=O)c2ccc3c(c2)OCO3)[C@@H]1CO | inactive

SMILES | outcome
COc1ccccc1NC(=O)N1CC[C@@H]2[C@@H](CO)N(C)c3ccc(-c4ccc(F)cc4)cc3[C@@H]21 | inactive
CN1c2ccc(-c3ccc(F)cc3)cc2[C@H]2[C@H](CCN2C(=O)Nc2ccc(F)cc2)[C@H]1CO | inactive
CCCCCCCC(=O)N1CC[C@@H]2[C@@H](CO)N(C)c3ccc(-c4cccc(F)c4)cc3[C@@H]21 | inactive
CN1c2ccc(-c3ccc(F)cc3)cc2[C@H]2[C@H](CCN2C(=O)Nc2cc(F)ccc2F)[C@H]1CO | inactive
CCC(=O)N1CC[C@@H]2[C@@H](CO)N(C)c3ccc(-c4ccc(F)cc4)cc3[C@@H]21 | inactive
CN1c2ccc(-c3cccc(F)c3)cc2[C@H]2[C@H](CCN2C(=O)CCCCCCN)[C@H]1CO | inactive
CC(=O)c1ccc(NCCNC(=O)c2ccc3c(c2)OCO3)cc1 | inactive
CC(=O)c1ccc(N2CCN(C(=O)c3ccc4c(c3)OCO4)CC2)cc1 | inactive
COc1ccccc1C(=O)N1CCN(c2ccc(C(C)=O)cc2)CC1 | inactive
COCC(=O)N1CC[C@@H]2[C@@H](CO)N(C)c3ccc(-c4cccc(F)c4)cc3[C@@H]21 | inactive
CC(C)NC(=O)N1CC[C@@H]2[C@@H](CO)N(C)c3ccc(-c4ccc(F)cc4)cc3[C@@H]21 | inactive
CN1c2ccc(-c3cccc(F)c3)cc2[C@@H]2[C@@H](CCN2C(=O)c2ccc3c(c2)OCO3)[C@H]1CO | inactive
CN1c2ccc(-c3cccc(F)c3)cc2[C@H]2[C@H](CCN2C(=O)CCCCCCC(=O)O)[C@H]1CO | inactive
CC(=O)c1ccc(N2CCN(C(=O)c3ccc4c(c3)OCO4)[C@H](C)C2)cc1 | inactive
CNS(=O)(=O)c1ccc(N2CCN(C(=O)c3ccc4c(c3)OCO4)CC2)cc1 | inactive

From PubChem BioAssay AID743358 (Broad Institute, 2014)
